Screening results: PubChem BioAssay, Broad Institute
An excerpt weighted towards active compounds, which were near 4% of everything screened.
FGF22 binding: shifts melting point of recombinant human FGF22; Q9HCT0; recombinant FGF22 thermal shift, SYPRO orange fluorescence; percent of sucrose octasulfate shift, DMSO zero; activity (Tm shift, normalised), % at 9.99 µM; 340,000 compounds, 1.5% hits; AID 651658;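 active = mean Tm shift, scaled 0 neutral to 100 positive control, at about 1.3% or above, every replicate too, limit read from the data; inconclusive = no clear call, values can overlap the other calls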
RAD52 anneal inh: blocks human RAD52 DNA annealing; P43351; recombinant RAD52 DNA annealing, FRET fluorescence; inhibition, % at 18.7 µM; 360,000 compounds, 0.46% hits; AID 651710;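 active = every replicate showing at least 50% inhibition; inconclusive = mean inhibition at least 50% but not in every replicate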
ERAP1 HTS inh: ERAP1 (human) enzyme inhibition | AID 652197 | Q9NZ08 | recombinant ERAP1, Leu-AMC fluorescence, 60 min | inhibition, % at 10.7 µM | 340,000 compounds, 0.15% hits;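 active = mean replicate inhibition of at least 30%, or all replicates individually reaching that 30% level; inactive = mean below 30% and not every replicate reaching it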;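 also: 0% = neutral control wells and 100% = L-leucinethiol positive control wells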
AF4-AF9 inh: blocks AF4 peptide binding to human AF9. 350,000 compounds, 0.47% hits. AlphaScreen, biotin-AF4 peptide binding to FLAG-AF9. AID 651704. P42568. inhibition, % at 10 µM;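 active = every replicate reaching a set inhibition limit, whatever the replicate mean, cut at about 25% in these data; inconclusive = mean inhibition reaches that limit but some replicates miss it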;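 also: 0% = plate neutral control median and 100% = total signal loss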
Target sequence (P42568 whole entry, looked up): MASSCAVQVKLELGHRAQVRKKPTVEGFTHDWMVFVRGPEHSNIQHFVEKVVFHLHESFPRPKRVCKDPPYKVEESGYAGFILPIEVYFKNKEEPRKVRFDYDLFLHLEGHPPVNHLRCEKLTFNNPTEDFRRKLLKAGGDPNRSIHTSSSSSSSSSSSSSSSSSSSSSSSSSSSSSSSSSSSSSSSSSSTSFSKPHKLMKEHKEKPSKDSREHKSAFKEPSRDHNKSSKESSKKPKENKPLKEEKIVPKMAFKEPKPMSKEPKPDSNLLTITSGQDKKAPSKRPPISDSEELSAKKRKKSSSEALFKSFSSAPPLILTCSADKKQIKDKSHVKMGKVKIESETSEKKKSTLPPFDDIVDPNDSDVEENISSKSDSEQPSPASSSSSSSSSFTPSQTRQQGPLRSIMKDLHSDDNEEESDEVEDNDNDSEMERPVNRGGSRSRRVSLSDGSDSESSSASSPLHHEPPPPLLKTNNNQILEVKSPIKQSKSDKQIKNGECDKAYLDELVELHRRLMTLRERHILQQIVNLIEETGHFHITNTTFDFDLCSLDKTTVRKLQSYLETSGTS
DENV2 CPE rescue: DENV2-induced cell death inhibition; DENV2-infected cells, cytopathic effect rescue, plate reader; CPE inhibition, % at 9.99 µM; 350,000 compounds, 1.7% hits; AID 651640; in the data active = CPE inhibition above about 20%, passing the limit was not always enough; inconclusive = no clear call, values can overlap the other calls; tested in BHK-21 cells;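 also: 0% = median of neutral control wells and 100% = median of positive control wells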
An asterisk follows results filed as active; ? = inconclusive; . = no result given.

SMILES	FGF22 binding	RAD52 anneal inh	ERAP1 HTS inh	AF4-AF9 inh	DENV2 CPE rescue
CC(C)c1cn(CC[C@H]2CC[C@@H](NC(=O)c3cccc(F)c3)[C@H](CO)O2)nn1	0.0	0.5	1.5	0.0	18.8
OC(Cc1ccncc1)c1ccccc1Cl (stereo not given)	43.4*	-15.3	1.7	0.6	7.9
O=C(CSc1nc2ccccc2c(=O)n1-c1ccccc1Cl)Nc1cccc(S(=O)(=O)N2CCOCC2)c1	0.0	-11.1	3.2	-72.8	63.4*
COc1cccc(CNC(=O)C[C@H]2C=C[C@@H](NC(C)=O)[C@H](CO)O2)c1	0.1	1.6	0.2	-2.9	-2.5
Cc1ccc(NC2CCCN(C(=O)c3ccoc3C)C2)cc1C (stereo not given)	-0.3	-11.4	-1.5	5.0	28.0*
Cc1cc(C)cc(NC(=S)N(Cc2ccc(Cl)cc2)Cc2ccc(C(=O)O)cc2)c1	.	-22.4	-6.1	-0.7	10.5
COCCNC(=O)[C@@H]1[C@@H](CO)[C@@H]2Cn3c(ccc(-c4ccc(OC)cc4)c3=O)[C@H]1N2C(=O)NC(C)C	0.2	-4.1	0.2	0.9	-8.8
COC(=O)CN1C(=O)N/C(=C/c2ccc(OC)cc2)C1=O	43.3*	-5.9	4.3	-2.0	19.1
COc1ccc(CN(C)C[C@H]2OCCCC[C@@H](C)Oc3ccc(NS(=O)(=O)c4ccc(Cl)cc4)cc3C(=O)N([C@@H](C)CO)C[C@@H]2C)cc1	-0.1	50.6*	-1.1	1.1	?
COc1ccc(S(=O)(=O)NNC(=O)c2ccccc2-n2cccc2)cc1	42.9*	2.7	3.7	-1.4	2.3
O=C(Nc1ccccc1F)N1[C@@H]2CNC[C@H]1C2c1ccc(-c2ccccc2)cc1 (stereo not given in full)	.	38.9	0.0	9.6	-4.0
CS(=O)(=O)c1ccc(OCCCN2CCC(C(O)(c3ccccc3)c3ccccc3)CC2)cc1	-0.1	2.0	-5.6	.	0.2
C[C@@H]1CCCCO[C@H](CN(C)S(=O)(=O)c2ccccc2)[C@@H](C)CN([C@H](C)CO)C(=O)c2cc(NC(=O)Nc3ccc4c(c3)OCO4)ccc2O1	0.4	-2.9	0.3	1.1	91.3*
O=C(Nc1ccccc1F)N1[C@H](CO)[C@@H]2c3ccccc3NC[C@@H]21	-0.3	-3.9	-1.3	0.1	3.2
CC(C)NC(=O)Nc1ccc2c(c1)C(=O)N([C@@H](C)CO)C[C@H](C)[C@H](CN(C)C(=O)Nc1ccc3c(c1)OCO3)O2	0.8	9.2	4.6	-4.9	87.3*
O=C(C[C@H]1CC[C@@H]2[C@H](COC[C@H](O)CN2S(=O)(=O)c2ccccc2)O1)NCC1CCCCC1	-0.1	55.5*	-1.0	16.2	-6.4
CN(C)CC#Cc1ccc([C@@H]2[C@@H](CO)N3CCCCN(CC4CCOCC4)C[C@H]23)cc1	-0.3	42.3	-0.9	6.2	?
COc1ccc2c3c(n(C)c2c1)[C@@H](CO)N(C(=O)C1CC1)CC31CCN(CC2CCCC2)CC1	-0.2	-6.7	1.0	-2.8	1.6
Cc1cccc2c3c([nH]c12)CCNC3	-0.2	21.1	1.7	6.5	12.9
Cc1ccc(NC(=O)CN(C)C(=O)c2ccc(NS(=O)(=O)c3ccc4[nH]c(=O)[nH]c4c3)cc2)cc1	0.1	-14.1	-0.1	-3.6	-0.8
CCc1cc(OCCN(C)C)ccc1Cl	0.0	-4.7	-3.7	0.2	-1.9
C[C@H](CO)N1C[C@H](C)[C@@H](CN(C)Cc2ccc(C(=O)O)cc2)Oc2ccc(N(C)C)cc2CC1=O	-1.0	6.8	1.2	1.8	7.1
O=C(C[C@@H]1CC[C@@H]2[C@H](COC[C@H](O)CN2C(=O)c2cnccn2)O1)NCc1ccc(Oc2ccccc2)cc1	-0.3	0.6	-0.4	-3.1	?
CCN1CCN(c2ccc(S(=O)(=O)N3CCCCC3)cc2NC(=O)c2ccc(C)c(C)c2)CC1	-0.2	-4.8	-0.4	14.1	38.0*
COc1ccc(CN(C)C[C@H]2OCCCC[C@H](C)Oc3ccc(NS(=O)(=O)c4ccc(Cl)cc4)cc3C(=O)N([C@H](C)CO)C[C@H]2C)cc1	-0.2	17.9	-3.3	-0.9	5.6
SMILES	FGF22 binding	RAD52 anneal inh	ERAP1 HTS inh	AF4-AF9 inh	DENV2 CPE rescue
COc1cccc(-c2nc(CCl)cs2)c1	0.3	-29.6	-3.4	-2.5	3.2
Cc1ccc2nc3c(cc(C(=O)NCC4CCCO4)c(=N)n3CCCOC(C)C)c(=O)n2c1 (stereo not given)	.	.	.	-0.7	.
O=C1C(NS(=O)(=O)c2ccc(Cl)cc2)=C(N2CCCCC2)C(=O)c2ccccc21	0.1	-14.1	-0.4	40.3*	2.9
CCCCc1nn(-c2cc(Cl)ccc2OC)c2c1C(=O)CC(C)(C)C2	-0.1	-2.5	4.1	-4.9	42.9*
O=C(Nc1ccc2ccccc2c1)C(C1CC1)n1c(=O)c(-c2cc3ccccc3[nH]2)nc2ccccc21 (stereo not given)	0.2	-33.2	.	-32.0	46.9*
O=C(/C=C/c1ccccc1Cl)Nc1ccccc1	1.5*	-8.7	-3.0	3.1	-0.5
CN(C)CCCNC(=O)C[C@H]1CC[C@H](NS(=O)(=O)c2ccccc2)[C@@H](CO)O1	0.0	-8.1	-2.1	-0.7	-9.6
CN1CCN(C2CN(Cc3cn(Cc4ccccc4C(F)(F)F)nn3)S(=O)(=O)C2)CC1 (stereo not given)	-0.4	-13.3	-2.7	-2.5	-5.5
C[C@@H]1CN([C@H](C)CO)C(=O)Cc2cc(N(C)C)ccc2O[C@@H]1CN(C)Cc1ccc(Oc2ccccc2)cc1	0.1	3.0	0.3	51.2*	8.2
C/C=C/c1ccc2c(c1)O[C@H](CN(C)C(=O)Nc1ccc(C(F)(F)F)cc1)[C@H](C)CN([C@H](C)CO)S2(=O)=O	1.8*	8.5	-0.4	2.0	-6.6
Cc1noc(C)c1S(=O)(=O)Nc1ccc2c(c1)C(=O)N([C@H](C)CO)C[C@@H](C)[C@@H](CN(C)C(=O)CCC(F)(F)F)OCCCC[C@@H](C)O2	.	-3.1	-5.7	-0.4	-3.5
CC(C)(C)c1ccc(C#C[C@@H]2C=C[C@H](O)[C@@H](COC(=O)Nc3ccccc3)O2)cc1	44.5*	-62.2	-1.6	2.4	?
COc1ccc(CN(C)C[C@H]2OCCCC[C@@H](C)Oc3ccc(NS(=O)(=O)c4ccccc4)cc3C(=O)N([C@H](C)CO)C[C@H]2C)cc1	-0.2	21.7	-0.4	7.9	7.3
C[C@@H]1CN([C@@H](C)CO)C(=O)c2cc(NS(=O)(=O)c3ccccc3)ccc2O[C@@H]1CN(C)C(=O)Nc1ccc2c(c1)OCO2	-0.4	8.8	2.0	0.4	49.1*
C[C@H](CO)N1C[C@H](C)[C@H](CN(C)S(=O)(=O)c2ccc(Cl)cc2)OCCCC[C@H](C)Oc2ccc(NC(=O)CCCN(C)C)cc2C1=O	0.0	41.9	0.0	14.0	21.4*
O=C(O)C(Cc1ccccc1)N1C(=O)C2CCCCC2C1=O (stereo not given)	0.2	-2.6	1.0	0.3	-2.8
N#CNC(=Nc1ccc(F)cc1)SCc1ccccc1	44.1*	-2.3	-1.5	-2.9	13.9
Cc1ccc(N=C2C(=O)Nc3ccccc32)cc1C	-0.1	9.5	4.6	0.4	?
COc1ccc(/C=C/C2=CCN(Cc3ccc(OC)cc3)CC2)cc1	43.2*	-8.0	-0.4	2.4	3.5
